A selection: hits, their analogues and other compounds. The true share with any hit is near 4.1%.
DAX1 inh-1: inhibitors of human orphan nuclear receptor DAX1 (NR0B1). AID 504766. 0.99% of 340,000 active. P51843. inhibition, % at 6.75 µM. HEK293 Gal4-DAX1 luciferase reporter, luminescence;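 active means inhibition above the mean over all tested compounds plus 3 SD, cut at about 4.2% in these data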;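 further: inhibition shows as a rise in luminescence from relieved DAX1 repression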
Target sequence (P51843 207-470 limits assumed): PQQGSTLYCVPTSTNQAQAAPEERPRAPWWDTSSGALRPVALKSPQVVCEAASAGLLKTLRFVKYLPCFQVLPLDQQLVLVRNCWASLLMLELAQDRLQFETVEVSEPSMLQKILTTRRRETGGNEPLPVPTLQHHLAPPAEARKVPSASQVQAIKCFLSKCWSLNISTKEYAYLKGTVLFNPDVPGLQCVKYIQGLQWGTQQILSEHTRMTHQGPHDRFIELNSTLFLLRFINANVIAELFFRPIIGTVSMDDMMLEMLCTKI
hgDAF-12 ag: hgDAF-12 agonism, primary luciferase screen. HEK293 GAL4-hgDAF12 UAS-luciferase reporter, agonist luminescence; normalized to butyrate control. activation, % at 6.8 µM. 1.8% of 370,000 active;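 active means activation above a cutoff set at the mean of all screened compounds plus 3 SD, cut at about 10% in these data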
hcDAF12 agonist: activates DAF-12 receptor from parasite H. contortus; HEK293 hcDAF-12 lit1-tk-luc reporter, luminescence; 0% DMSO, 100% Δ7-dafachronic acid; activation, % at 6.8 µM; 1.4% of 370,000 active; AID 652067;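 active means activation above the mean of all tested compounds plus 3 SD, cut at about 5.5% in these data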
ssDAF-12 act: activators of S. stercoralis DAF-12 nuclear receptor. HEK293 ssDAF-12/GRIP1 lit1-tk-luc reporter, luminescence; % of 3 µM dafachronic acid response. activation, % at 6.8 µM. 1% of 370,000 active;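 active means activation above the mean over all tested compounds plus 3 SD, cut at about 0.9% in these data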
DAX1 inh-2: inhibitors of DAX1 repression of SF-1 activated StAR promoter; HEK293T StAR-luciferase reporter, SF-1/DAX-1 repression relief; inhibition, % at 6.8 µM; 1.1% of 370,000 active;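 active means inhibition above the mean over all tested compounds plus 3 SD, cut at about 3.6% in these data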;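 further: higher inhibition means more luminescence from relief of DAX-1 repression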
Each line names hits and unclear results; the compound was inactive in the other large screens.

CC(C)C[C@H]1COc2cccc(F)c2S(=O)(=O)N1Cc1cn(CCC2OCCCO2)nn1	none (no result: DAX1 inh-1)
Cc1cc(C)n2cc(CSc3nc4ccccc4s3)nc2n1	hcDAF12 agonist 5.7
CC(=O)Nc1ccc(NC(=O)CNC(=O)COc2ccccc2)cc1	none
Cc1cc(SCCOc2ccccc2)nc(N)n1	DAX1 inh-1 5.1
CCC[C@H]1[C@@H](NC(=O)c2ccc(N(C)C)cc2)CC[C@@]23CCCN2C(=O)CCC[C@@H]13	none (no result: DAX1 inh-1, DAX1 inh-2)
COC(=O)C12C=C3CC(c4ccc(C)s4)=C3C(=O)N1Cc1[nH]c3ccccc3c1C2 (centres undefined)	none (no result: DAX1 inh-1)
CC(=O)O[C@H]1CC[C@@]2(C)C(CCC3C2CC[C@]2(C)OC(=O)CCC32)C1 (some centres undefined)	DAX1 inh-1 5.0
COc1ccc2c(c1)C1=NN(/C(C)=C/C(C)=O)C(c3cccc(F)c3)C1CC2 (centres undefined)	none
COc1ccc(/C=C/C(=O)OCC(=O)Nc2ncc(Cl)cc2Cl)cc1	ssDAF-12 act 1.1
O=Cc1nccc2ccccc12	none
Cc1[nH]n(-c2ccccc2)c(=O)c1C(c1cccc([N+](=O)[O-])c1)c1c(C)[nH]n(-c2ccccc2)c1=O	hcDAF12 agonist 6.7
c1ccc(C2CSc3ccccc3N2)cc1 (centres undefined)	hcDAF12 agonist 5.6
COc1cc(/C=C2\SC(N)=NC2=O)cc(Cl)c1O	DAX1 inh-1 4.4
O=c1c(-c2ccccc2)n[nH]c2ccccc12	hgDAF-12 ag 10.5
O=[N+]([O-])c1ccccc1C=CC=NN=Cc1ccccc1O	DAX1 inh-1 5.5
Cc1csc(C(C#N)C(=O)c2cc3ccccc3o2)n1 (centres undefined)	DAX1 inh-2 3.9
COc1ccc2[nH]c(=O)c(CNc3ccccc3C)cc2c1	ssDAF-12 act 1.4
COCCNC(=O)c1ccc2ccccc2n1	none
CCOC(=O)c1cn2nc(N3CCCC3)ccc2n1	hcDAF12 agonist 6.0
O=C(OCC#CCSc1nnc(-c2ccc3ccccc3c2)o1)c1cccs1	none (no result: DAX1 inh-1, DAX1 inh-2)
O=C(O)c1cc(-c2ccc(N3CCOCC3)cc2)nn1-c1ccccc1Cl	none
COc1ccc(NC(=O)/C(C#N)=C\c2ccc(N3CCOCC3)o2)cc1	hgDAF-12 ag 12.8
C=CCSc1n[nH]c(-c2ccc(OC)cc2)n1	hgDAF-12 ag 12.1
CNC(=S)N=Nc1c(O)[nH]c2ccccc12	hcDAF12 agonist 5.6
O=C(NC(=S)Nc1cccnc1Cl)c1ccco1	none
Cc1cccc2sc(NNC(=O)c3cc(=O)c4ccccc4o3)nc12	hcDAF12 agonist 6.0, ssDAF-12 act 1.4
COc1ccc(-c2cc(C(=O)N=Nc3c(O)[nH]c4ccccc34)[nH]n2)cc1	none (no result: DAX1 inh-1)
COc1ccc(-c2nnc(-c3ccc(N)cc3)o2)cc1	hgDAF-12 ag 11.2
COc1cccc(C(=O)n2ccc3ccc(-c4ccc5ccn(Cc6ccc(C#N)cc6)c5c4)cc32)c1	none (no result: DAX1 inh-1)
Cn1c(Cc2cccs2)nnc1SCC(=O)Nc1ccc2c(c1)OCO2	none (no result: DAX1 inh-1)
C=CCNC(=O)CCc1nnc(C2(c3ccc(Cl)cc3)CCC2)o1	hgDAF-12 ag 12.2
O=c1c2ccccc2nnn1COc1ccc(F)cc1Cl	none
NC(=O)c1c(N)[nH]c(C(=O)c2ccccc2)c1-c1cccc2ccccc12	ssDAF-12 act 1.0 (no result: DAX1 inh-1, DAX1 inh-2)
CC(=O)N(C)c1ccc(N=NC2C(=O)N(C(N)=S)N=C2C)cc1 (centres undefined)	DAX1 inh-1 5.3, hgDAF-12 ag 11.5
O=C(N[C@H](C(=O)N1CCC[C@H]1C(=O)NC1CCCC1)C1CCCCC1)C1CC1	none (no result: DAX1 inh-1)
Cc1nc2cc(NC(=O)NCc3ccc4c(c3)OCO4)ccc2o1	none
NS(=O)(=O)c1ccc(NC(=O)CSC2CCCCC2)cc1	none
Cc1cc2nc(-c3ccc(Cl)cc3)c(Cc3cccc(Cl)c3)n2c(C)c1Br	ssDAF-12 act 1.1 (no result: DAX1 inh-1)
O=c1[nH]ncc(N/N=C\c2cccnc2)c1Cl	DAX1 inh-1 5.2
Cc1ccc2nc3ccc(N4CCN(C)CC4)nn3c(=O)c2c1	hcDAF12 agonist 5.7, DAX1 inh-2 4.3
Cc1ccc2nc(-c3cccc(Br)c3)c(Cc3cccc(Cl)c3)n2c1	DAX1 inh-2 7.3 (no result: DAX1 inh-1)
C#CCSc1ncc(-c2ccccc2)cn1	hgDAF-12 ag 13, ssDAF-12 act 1.9
O=C(O)c1cc(=O)c2ccccc2[nH]1	hcDAF12 agonist 6.4, ssDAF-12 act 1.5
CCCCN1CCS(=O)(=O)N(Cc2cn(Cc3ccccc3Br)nn2)C(C(=O)OC)C1 (centres undefined)	none (no result: DAX1 inh-1)
N/C(=N\OC(=O)c1ccccc1F)c1cccc([N+](=O)[O-])c1	DAX1 inh-1 5.4
Cc1[nH]n(-c2ccccc2)c(=O)c1C(c1ccc(C(=O)O)cc1)c1c(C)[nH]n(-c2ccccc2)c1=O	ssDAF-12 act 2.1
CSc1ccc(C(c2c(C(=O)O)[nH]c3ccccc23)c2c(C(=O)O)[nH]c3ccccc23)cc1	hcDAF12 agonist 5.6
CC(=O)Nc1ccc(-c2cc(C(=O)O)c3cc4ccccc4cc3n2)cc1	hcDAF12 agonist 5.9, ssDAF-12 act 1.8
Cc1ccc(C)c(OCc2cc(C(=O)NC(C)c3cnn(C)c3)no2)c1 (centres undefined)	none
O=C(CSc1nc2ccccc2c(=O)n1-c1ccccc1)N1CCc2ccccc2C1	ssDAF-12 act 1.0
O=S(=O)(Nc1ccc(O)c2ccccc12)c1cccs1	hcDAF12 agonist 6.7
CN(C)Cc1c(C(C)(C)O)[nH]c2cc(F)ccc12	none (no result: DAX1 inh-1)
CC(C)CNC(=O)OCc1cn(Cc2ccccc2)nn1	none (no result: DAX1 inh-1)
[O-][n+]1ccccc1C(O)CSc1ccccc1 (centres undefined)	none (no result: DAX1 inh-1)
CSc1nsc(SCC(=O)Nc2ccccc2C(=O)O)n1	ssDAF-12 act 1.1
Cn1c(SCc2cccc(Br)c2)nnc1-c1ccccn1	none
CCOC(=O)N(C)[C@H]1C[C@H]2c3[nH]c4cccc(-c5cccc(F)c5)c4c3CCN2C(=O)[C@H]1[C@H](C)O	none (no result: DAX1 inh-1)
COc1ccccc1CN1CCc2c([nH]c3ccccc23)C1	none
O=C(Nc1c(-c2ccc(C(F)(F)F)cc2)nc2ncccn12)c1ccccc1	none (no result: DAX1 inh-1)
Clc1cccc(Cc2c(-c3cccc(Br)c3)nc3ccc(Cl)cn23)c1	none (no result: DAX1 inh-1)
O=C(Cc1ccccc1[N+](=O)[O-])NCc1ccc(Cl)cc1	ssDAF-12 act 1.2
CCn1c(SCC(=O)NN=Cc2cccc(OCc3ccccc3)c2)nnc1-c1ccc(OC)c(OC)c1	none (no result: DAX1 inh-1)
Cc1ccc(S(=O)(=O)N2CCCN(C(=O)c3cc4ccccc4[nH]3)CC2)cc1	hcDAF12 agonist 5.8
O=C1C=C(N2CCOCC2)C2(CCCCC2)O1	DAX1 inh-1 5.2
C=CCn1c(Cc2cccs2)nnc1SCC(=O)Nc1ccc2c(c1)OCO2	none (no result: DAX1 inh-1)

Compound activity as filed in PubChem BioAssay.
